Results taken from ChEMBL document CHEMBL3988442, “University of Dundee, Small-Polar-MMV Screening Library” (2021).
Out of some 69,000 compounds screened, about 420 (0.61%) showed an effect of 50% or more. What follows is part of a selection rich in strong results, with near analogues and random picks from the rest.

Target: T1, Histidine--tRNA ligase (Leishmania infantum) (UniProt A4I591)
T1 sequence (whole entry): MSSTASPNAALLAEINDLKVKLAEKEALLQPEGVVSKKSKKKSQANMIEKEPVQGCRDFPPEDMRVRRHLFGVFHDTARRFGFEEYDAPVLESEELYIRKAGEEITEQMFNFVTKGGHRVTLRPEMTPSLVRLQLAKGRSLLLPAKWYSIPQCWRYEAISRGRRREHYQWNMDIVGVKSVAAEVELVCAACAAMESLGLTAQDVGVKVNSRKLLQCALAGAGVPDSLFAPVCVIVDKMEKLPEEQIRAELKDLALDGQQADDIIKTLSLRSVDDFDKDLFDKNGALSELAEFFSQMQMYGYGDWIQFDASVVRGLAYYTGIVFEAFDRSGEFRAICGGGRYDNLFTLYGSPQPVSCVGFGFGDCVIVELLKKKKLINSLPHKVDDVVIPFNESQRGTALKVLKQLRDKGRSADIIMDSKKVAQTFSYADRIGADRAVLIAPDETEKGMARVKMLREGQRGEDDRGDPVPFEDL
Experiment: Leishmania infantum Histidine tRNA synthetase (LdHisRS)
Assay type: functional
Parameters: scale not given: in the data most compounds retested in dose-response had high values
Details: 30 µM

Q: With O=C1CC[C@]2(CC[C@@H](NC3CCOCC3)CC2)N1Cc1ccccc1 as the molecule, how does the Percent Effect read?
A: The Percent Effect was 7.77%.

Q: With COCC(=O)N1C[C@@H](OCc2cccnc2)[C@H]2OCCC[C@@H]21 as the molecule, how does the Percent Effect read?
A: Its Percent Effect is 14.6%.

Q: For COc1cccn(Cc2nnc(-c3cccnc3)o2)c1=O, which Percent Effect is on record?
A: The Percent Effect was 39.3%.

Q: CN(Cc1ccco1)[C@@H]1CN(Cc2nccn2C)[C@@H]2CCCO[C@H]12 was tested. Which Percent Effect did it give?
A: The Percent Effect was 27%.

Q: How did the Percent Effect turn out when CNC(=O)[C@H]1C[C@@H]2CN(C(=O)c3ccco3)C[C@@H]2N1S(C)(=O)=O was run?
A: Its Percent Effect is 17%.

Q: How did the Percent Effect turn out when CCO[C@@H]1C[C@H]2CN(S(=O)(=O)c3cccs3)CCN2C1 was run?
A: Its Percent Effect is 7.89%.

Q: Which Percent Effect does the source give for Cc1nc(CO[C@H]2CN(C(=O)c3cnoc3C)[C@@H]3COC[C@H]23)cs1 here?
A: Its Percent Effect is 10%.

Q: For O=C(NC1CCCC1)N1C[C@H]2CN(c3ccccn3)C[C@@]2(C(=O)O)C1, which Percent Effect is on record?
A: The Percent Effect was 3.92%.

Q: For O=C1NCC(C(=O)Nc2ccc(=O)n(Cc3ccccc3Cl)c2)N1 (stereo not drawn), which Percent Effect is on record?
A: Its Percent Effect is 92.8%.

Q: Which Percent Effect does the source give for CN(C)C(=O)N1C[C@@H]2CC[C@H](C1)N(S(=O)(=O)c1cccnc1)C2 here?
A: The Percent Effect was 12.1%.

Q: With CCn1nc2c(cc1=O)CN(CC(=O)Nc1cc(C(C)C)no1)CC2 as the molecule, how does the Percent Effect read?
A: Its Percent Effect is 21.2%.

Q: COCCN1CCCn2cnc(CNC3CCCC3)c2C1 was tested. Which Percent Effect did it give?
A: The Percent Effect was 77.8%.

Q: How did the Percent Effect turn out when COc1ccc(CN2C[C@H]3CN(Cc4ccncc4)C(=O)[C@H]3C2)cc1 was run?
A: The Percent Effect was 21.4%.

Q: How did the Percent Effect turn out when COCCN1C[C@H]2CC[C@@H]1CN(C(=O)CCc1n[nH]c(C)c1C)C2 was run?
A: Its Percent Effect is 13.9%.

Q: For O=C(c1cnccn1)N1C[C@@H]2[C@@H](C1)OCC(=O)N2CC1CCCC1, which Percent Effect is on record?
A: Its Percent Effect is -944%.

Q: For NC[C@H]1CC[C@H](C(NC(=O)c2cccc(F)c2)c2ccccn2)CC1 (stereo partly drawn), which Percent Effect is on record?
A: The Percent Effect was 60%.

Q: How did the Percent Effect turn out when CC(=O)N1CCO[C@@H]2CN(S(=O)(=O)c3cccs3)CC[C@@H]2C1 was run?
A: Its Percent Effect is 5.66%.

Q: COc1cccc(C2CC(=O)Nc3nc(N)sc32)c1OC (stereo not drawn) was tested. Which Percent Effect did it give?
A: Its Percent Effect is 91.4%.

Q: How did the Percent Effect turn out when CCC[C@@H]1CN(C(=O)c2ccccc2-c2ccccc2)C[C@H]1N(C)C was run?
A: Its Percent Effect is 8.57%.

Q: How did the Percent Effect turn out when c1cc(-c2ccc3c(c2)C2(CC3)CCN(c3nncs3)CC2)ccn1 was run?
A: The Percent Effect was 74.2%.

Q: For O=S(=O)(N1CCCC1)N1CC[C@H](c2ccccc2)[C@H]2NCCCC[C@H]21, which Percent Effect is on record?
A: The Percent Effect was 26.3%.

Q: How did the Percent Effect turn out when Cc1ccc(C(=O)N2C[C@@H]3[C@@H](C2)OCC(=O)N3Cc2cccnc2)o1 was run?
A: The Percent Effect was 22.1%.

Q: Which Percent Effect does the source give for CNC(=O)[C@@]12CCO[C@@H]1CCN(S(=O)(=O)c1ccccc1)C2 here?
A: Its Percent Effect is 15%.

Q: With CN(CCCN1CCCCCC1)C(=O)c1ccccc1NCC(=O)O as the molecule, how does the Percent Effect read?
A: The Percent Effect was 50.6%.

Q: How did the Percent Effect turn out when CN1CCN(C[C@@H]2OC[C@H]3CN(CCc4ccccc4)CC[C@H]32)CC1 was run?
A: Its Percent Effect is 22.6%.

Q: Which Percent Effect does the source give for O=C1O[C@@H]2CN(Cc3cc4ccccc4o3)C[C@@H]2N1Cc1ccccn1 here?
A: Its Percent Effect is 0%.

Q: With CC(C)NC(=O)N1CCC(c2nnc3n2CCNC3)CC1 as the molecule, how does the Percent Effect read?
A: Its Percent Effect is 74.5%.

Q: For CN(C)C(=O)N1CC2(CCOCC2)c2cc(NS(=O)(=O)C3CC3)ccc21, which Percent Effect is on record?
A: Its Percent Effect is 15.4%.

Q: Cc1cc(C(=O)N2C[C@@H]3CN(S(C)(=O)=O)CCO[C@@H]3C2)c(C)o1 was tested. Which Percent Effect did it give?
A: Its Percent Effect is -1.75%.

Q: Which Percent Effect does the source give for Cn1cnc(S(=O)(=O)N2CCO[C@H]3[C@@H](OCC4CC4)CC[C@@H]32)c1 here?
A: Its Percent Effect is -5.26%.

Q: Cc1cc(C(=O)N2C[C@H]3CC[C@@H]2CN(C)C3)ccc1Cl was tested. Which Percent Effect did it give?
A: The Percent Effect was 7.14%.

Q: How did the Percent Effect turn out when Cc1nnc(NCCc2coc(-c3ccccc3)n2)c(C#N)c1C was run?
A: The Percent Effect was 51.4%.

Q: Which Percent Effect does the source give for CCn1nc2c(cc1=O)CN(Cc1cc(C)on1)CC2 here?
A: The Percent Effect was 21.2%.

Q: For O=C(NC[C@H]1CC[C@H](c2nnc(-c3cccnc3)o2)CC1)C1CC1, which Percent Effect is on record?
A: The Percent Effect was -19.9%.

Q: For CCc1ccc2c(C3CN(C(C)=O)C3)ncn2c1, which Percent Effect is on record?
A: Its Percent Effect is 17.6%.

Q: Which Percent Effect does the source give for CNC(=O)[C@@]12CCCN(c3ncccn3)[C@@H]1CN(c1ncc(F)cn1)C2 here?
A: The Percent Effect was 16.8%.

Q: Which Percent Effect does the source give for O=C(Cn1ccc2sccc2c1=O)NCc1ccc(F)cc1 here?
A: The Percent Effect was 5.43%.

Q: How did the Percent Effect turn out when Cc1oncc1C(=O)N[C@@H]1CN(Cc2ccco2)C[C@@H]2CCCO[C@@H]21 was run?
A: The Percent Effect was 4.54%.

Q: For Cn1cc(NC(=O)CCc2ccsc2)ccc1=O, which Percent Effect is on record?
A: The Percent Effect was 103%.

Q: With Cc1oncc1C(=O)N1CC[C@H]2[C@@H]1CCC(=O)N2CC1CC1 as the molecule, how does the Percent Effect read?
A: The Percent Effect was 0%.

Q: Cc1noc([C@@]23CCO[C@@H]2CCN(C(=O)CCC(C)C)C3)n1 was tested. Which Percent Effect did it give?
A: Its Percent Effect is 5.56%.

Q: Which Percent Effect does the source give for CN1CCO[C@@H]2CN(C(=O)NCc3cccc(F)c3)CC[C@@H]2C1 here?
A: Its Percent Effect is 4.54%.

Q: With CS(=O)(=O)CCC(=O)N1C[C@@H]2CC[C@H](C1)N(Cc1ccccn1)C2=O as the molecule, how does the Percent Effect read?
A: The Percent Effect was 18%.

Q: With O=C(c1nc2c(s1)CCCN2CC1CC1)N1CCCC1 as the molecule, how does the Percent Effect read?
A: Its Percent Effect is 40%.

Q: Cn1cc(Br)cc(NC(=O)Cc2cccs2)c1=O was tested. Which Percent Effect did it give?
A: Its Percent Effect is 34%.

Q: How did the Percent Effect turn out when COc1ccccc1C1(CNCc2cccc(C#N)c2)CCOCC1 was run?
A: The Percent Effect was 49.5%.

Q: Which Percent Effect does the source give for CC(C)c1ccccc1NC(=O)N1C[C@@H]2CC[C@H](C1)N(C)C2=O here?
A: Its Percent Effect is 11.8%.

Q: How did the Percent Effect turn out when Cc1cccc(CN2CC[C@@H]3[C@@H]2CCN3C(=O)c2cc(C)oc2C)n1 was run?
A: Its Percent Effect is 25.6%.

Q: How did the Percent Effect turn out when O=c1c(C(F)(F)F)cccn1Cc1nnc(-c2cccnc2)o1 was run?
A: The Percent Effect was 11.5%.

Q: COc1ccc(-n2cc(CNC(=O)c3ccc[nH]3)nn2)cc1 was tested. Which Percent Effect did it give?
A: The Percent Effect was 54.2%.

Q: Which Percent Effect does the source give for Cc1ccc(CN2C[C@@H]3CN(CC4CCOCC4)CCO[C@@H]3C2)s1 here?
A: Its Percent Effect is 19%.

Q: Which Percent Effect does the source give for Cn1nc(Cn2ccnc2)c2c1CN(c1nccs1)C2 here?
A: The Percent Effect was 52.6%.

Q: Which Percent Effect does the source give for Cc1nn(C)cc1NC(=O)CC1CCN(CCc2ccccc2)CC1 here?
A: Its Percent Effect is 5.67%.

Q: With Cc1cc(C(=O)N2CC[C@@H]3CN(C)S(=O)(=O)[C@@H]3CC2)no1 as the molecule, how does the Percent Effect read?
A: Its Percent Effect is 9.62%.

Q: For Cn1ccnc1CN1CCN(Cc2ccccc2)[C@@H]2CS(=O)(=O)C[C@@H]21, which Percent Effect is on record?
A: The Percent Effect was 5.59%.

Q: For COCCOC(=O)N1CCN2C[C@@H](CO)[C@H](c3ccccc3)[C@H]2C1, which Percent Effect is on record?
A: Its Percent Effect is 2.04%.

Q: How did the Percent Effect turn out when CC(C)(C)C(=O)N1CC[C@H]2NC(=O)N(c3ccc(F)cc3)C(=O)[C@H]21 was run?
A: The Percent Effect was 19.4%.

Q: How did the Percent Effect turn out when CS(=O)(=O)N1C[C@@H]2CC[C@H](C1)N(Cc1cscn1)C2=O was run?
A: The Percent Effect was 15.2%.

Q: With Cc1cc(=O)n(C)cc1NC(=O)Cc1cccc(F)c1 as the molecule, how does the Percent Effect read?
A: Its Percent Effect is 68.5%.

Q: How did the Percent Effect turn out when COc1cccc(CNc2cc(C)nc(-c3ccncc3)n2)c1O was run?
A: Its Percent Effect is 19.2%.

Q: How did the Percent Effect turn out when Cc1csc(CN2CC[C@H]3C(=O)N(c4cccnc4)CCO[C@H]3C2)n1 was run?
A: The Percent Effect was 23.1%.

Q: How did the Percent Effect turn out when COCc1nc2cc(NCc3ncc[nH]3)ccc2o1 was run?
A: Its Percent Effect is 38.4%.

Q: Which Percent Effect does the source give for COc1cccc(OCC(=O)Nc2cc(C)cnc2OC)c1 here?
A: The Percent Effect was -3.17%.

Q: CNc1nc2c(s1)C(c1cccc(Cl)c1Cl)CC(=O)N2 (stereo not drawn) was tested. Which Percent Effect did it give?
A: The Percent Effect was 42.5%.

Q: COC[C@]12COC[C@H]1CN(Cc1cc(OC)cc(OC)c1)C2 was tested. Which Percent Effect did it give?
A: Its Percent Effect is 4.51%.

Q: How did the Percent Effect turn out when O=C(NCc1ccoc1)Nc1ccc(CN2CCOC2=O)cc1 was run?
A: The Percent Effect was 2.88%.

Q: With c1cnc(N2C[C@H]3CCN(CCN4CCCC4)C[C@H]3C2)cn1 as the molecule, how does the Percent Effect read?
A: The Percent Effect was 25.7%.

Q: For CCc1cc(N2CCSCC2)n2nc(C)c(C)c2n1, which Percent Effect is on record?
A: The Percent Effect was -0.971%.
